Assay outcomes from PubChem BioAssay.
Pol kappa inh – DNA polymerase kappa (human) inhibition; purified Pol kappa, fluorescent DNA synthesis assay, 10 min; Potency, µM (highest dose often 107 µM), for inactives: top-dose activity, negative = inhibition, actives largely listed as inhibitors; actives 0.53% (n = 400,000); AID 588579; also: % is scaled to controls: 0 for no effect and ±100 for the full control effect
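Readout: fluorescence, taken kinetically at 0 and 10 min. Conditions: 10 nM Pol kappa, 15 min RT compound preincubation, 50 nM substrate final. Controls: enzyme-free buffer wells.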
POLI inh – inhibitors of human DNA polymerase iota | Q9UNA4 | Pol iota fluorescent replication assay, 10 min | Potency, µM (doses to about 115 µM), for inactives: top-dose activity, negative = inhibition, hits mostly inhibitors | actives 1% (n = 390,000) | AID 588590
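Pol iota at 10 nM preincubated 15 min with compounds at room temperature; reaction started with fluorescent substrate, 50 nM final. Fluorescence read kinetically at 0 and 10 min; buffer-only wells as negative control.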
POLB inh – blocks human DNA polymerase beta activity | actives 1.3% (n = 340,000) | Pol beta primer extension/strand displacement, fluorescence kinetic | P06746 | Potency, µM (top dose mostly 114 µM), for the others: at the highest dose activity change, negative = inhibition, usual class: inhibitors; also: % is scaled to controls: 0 for no effect and ±100 for the full control effect
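Values derive from four-parameter Hill fits of normalized kinetic data: reads at 0 and 10 min following addition of 50 nM substrate to 10 nM Pol beta preincubated 15 min with compound.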
WRN helicase inh – blocks human WRN helicase. Q14191. actives 0.46% (n = 360,000). Potency, µM (highest dose often 114 µM), for the others: top-dose activity change, negative = inhibition, actives largely listed as inhibitors. WRN helicase unwinding, fluorescent forked duplex, kinetic; also: % is scaled to controls: 0 for no effect and ±100 for the full control effect; nearly all actives have a fitted effect of over 55% in size
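Screening of the MLSMR collection measured strand separation of a quenched forked DNA duplex (100 nM) by 20 nM WRN with 2 mM ATP, all final. Compounds were preincubated with enzyme 15 min at room temperature.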
POLH inh – inhibitors of human DNA polymerase eta; Q9Y253; recombinant Pol eta, fluorescent DNA replication assay; Potency, µM (highest dose often 114 µM), for inactives: top-dose activity change, negative = inhibition, hits mostly inhibitors; actives 1.2% (n = 390,000); AID 588591; also: % is scaled to controls: 0 for no effect and ±100 for the full control effect
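Pol eta at 10 nM preincubated with compounds 15 min at room temperature; reaction started with fluorescent substrate (50 nM final) and read kinetically at 0 and 10 min.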
PGK validate – TbPGK inhibition, hit validation | Potency, µM (highest dose often 57.5 µM), for the others: at the highest dose activity change, negative = inhibition, hits mostly inhibitors | actives 79% (n = 500) | shares compounds with Pol kappa inh | TbPGK coupled GAPDH assay, Kinase-Glo luminescence; also: % is scaled to controls: 0 for no effect and ±100 for the full control effect; nearly all actives have a fitted effect of over 65% in size
POLI cherry-pick – Human Pol iota inhibitor confirmatory assay; shares compounds with Pol kappa inh; actives 77% (n = 1,500); Pol iota primer extension, TAMRA/BHQ fluorescence; Potency, µM, most hits filed as inhibitors
Active calls of the source: *; ? = inconclusive; · = not tested or not shown; [ ] = dose if it differs, or a comment. Most compounds without a hit are left out; they make up all but 2.3% or so of the library. Calls follow the shape of the dose curve; as a rule, active = well fitted curve in the direction sought with a large enough effect; inconclusive = small, poorly fitted or top-dose-only effect, or another doubt; inactive = no such curve, though single readings can be large; an effect the other way counts as inactive or inconclusive. Potency is read from the fitted curve at half-maximal effect.

SMILES | Pol kappa inh | POLI inh | POLB inh | WRN helicase inh | POLH inh | POLI cherry-pick | others
O=C(Cn1nc2c(cc1=O)CCCC2)NCc1ccccc1 | 1%[60.1 µM] | -23% | 20% | · | -3% | ·
Cc1ccc(S(=O)(=O)CC(=O)Nc2nc3c(C)cc(C)cc3s2)cc1 | -9%[60.1 µM] | 4% | -12% | · | 1% | ·
NC(=O)c1ccc(NC(=O)COC(=O)c2ccc(Cl)nc2)cc1 | -13% | -10% | · | -3% | -1% | ·
CC(=O)Nc1ccc(Nc2nc(Nc3ccc(Cl)cc3)nc(N3CCOCC3)n2)cc1 | -15% | ? | · | · | · | ·
Cc1cc(C)c2c(c1)C(=O)/C(=C/c1ccc(C(=O)O)cc1)CC2 | -12% | ? | 57% | -10% | ? | ·
O=C1C2C3C=CC(CC3)C2C(=O)N1c1nccs1 (centres undefined) | 18µM* | 16µM* | 22µM* | 40µM* | ? | 75*
O=C(CS(=O)c1ccc(C(F)(F)F)cc1[N+](=O)[O-])Oc1ccccc1 (centres undefined) | -18% | ? | -15% | -26% | -2% | ·
COc1cc(OC)c(OC)cc1/C=N/NC(=O)c1cc(-c2cccn2C)n[nH]1 | -14% | 18% | -3% | 6% | -7% | ·
Oc1nc(Nc2ccc(F)cc2)sc1/C=C1\C=Nc2ccccc21 | -24% | 60% | 9% | -5% | -6% | ·
CCCC[n+]1ccn(-c2nc3ccccc3nc2[N-]S(=O)(=O)c2ccc(Br)cc2)c1 | 3% | 36% | -7% | -1% | ? | ·
Cc1cc(NC(=O)c2cncc(Br)c2)ccc1NC(=O)c1cc2ccccc2o1 | -12% | ? | ? | -11%[11.6 µM] | 50µM* | ?
CCOC(=O)C(=O)Cc1cccnn1 | ? | ? | · | 50µM* | 2.8µM* | · | PGK validate=13µM*
O=C(O)c1ccc(-c2ccc(/C=C3\NC(=O)N(Cc4ccc(Cl)cc4)C3=O)o2)cc1Cl | 4.5µM* | 1.4µM* | 4.5µM* | 22µM* | 1.3µM* | · | PGK validate=5.8µM*
NS(=O)(=O)c1ccc(NC(=O)/C=C/c2ccco2)cc1 | 50µM* | 18µM* | 25µM* | ? | 20µM* | · | PGK validate=8.2µM*
O=C(CCO)c1ccc(O)cc1 | 8.9µM* | 5µM* | ? | 28µM* | 3.5µM* | · | PGK validate=1.6µM*
Cc1ccc(-c2csc(C3=C(O)CN(NC(=O)c4ccc([N+](=O)[O-])cc4)C3=N)n2)cc1 | -4% | -9% | ? | -1% | -2% | ·
CC(=O)Nc1ccc(S(=O)(=O)N2CCC(N3CCN(Cc4ccc(C)cc4)C(=O)C3=O)CC2)cc1 | -38% | 79µM* | 45µM* | · | ? | ?
Cc1[nH]n(-c2ccccc2)c(=O)c1C=Nc1cnc2ccccc2c1 | -2% | ? | ? | -12% | ? | ·
Cc1ccc(C(=O)N(Cc2ccc(N(C)C)cc2)CC2CCCO2)cc1 (centres undefined) | -16% | 8% | 0% | · | -20% | ·
CS(=O)(=O)NCCSCc1ccco1 | ? | ? | 40µM* | ? | 71µM* | · | PGK validate=21µM*
Cc1occc1C(=O)N/N=C/c1ccc(N(C)C)cc1 | 1% | 6% | 0% | -5% | -20% | · | PGK validate=10µM*
NNc1ccc([N+](=O)[O-])c2[nH][nH]c(=O)c12 | · | · | · | 20µM* | 2µM* | · | PGK validate=2.6µM*
COc1cccc2c(C)nc(Nc3nc(CSc4nnc(C)s4)cc(=O)[nH]3)nc12 | -8% | ? | -1% | -7%[57.1 µM] | -5% | ?
COc1ccccc1NCCC(=O)OCC(=O)NCc1ccco1 | 79µM* | 6.3µM* | 18µM* | ? | 5.6µM* | ?
COc1ccc(OC)c(C(=O)c2c(N)c(-c3nc(-c4ccc(C)c(C)c4)cs3)c3ccccn23)c1 | 2% | 22% | 15% | · | · | ·
SMILES | Pol kappa inh | POLI inh | POLB inh | WRN helicase inh | POLH inh | POLI cherry-pick | others
COc1cc(Cl)c(NC(=O)CN(C)S(=O)(=O)c2ccc3c(c2)CCCC(=O)N3)c(OC)c1 | -7% | -1% | 0% | · | -16% | ·
Cc1ccc(C(=O)C2C(=O)c3ccccc3C2=O)cc1 | -1%[60.1 µM] | -14% | 13% | -6% | 3% | ·
C=CC[C@H](c1ccc(F)cc1)N(CC(C)C)S(=O)(=O)C=C | -23% | 21% | · | · | · | ·
CN(C)CCNC(=O)c1ccc(-n2c(-c3ccccc3)cc3c2CCCC3)cc1 | -11% | -14% | 1% | · | -10% | ·
COc1cc(SC)ccc1C(=O)Nc1nc2ccccc2[nH]1 | -3% | -1% | -8% | -1% | -18% | · | PGK validate=3.3µM*
COc1ccc(C2=CC3=C(Br)C(=O)C(C)(OC(=O)C4CCCC4)C(=O)C3=CO2)cc1 (centres undefined) | 79µM* | 40µM* | 35µM* | ? | 45µM* | · | PGK validate=9.2µM*
CSc1cccc(NC(=O)Cn2c3ncccc3c(=O)n2-c2ccc(C)cc2)c1 | -3% | 5% | 24% | · | -13% | ·
CCCCNC(=O)Cn1c(SCc2cccc(F)c2)nc2ccncc21 | -2% | 2% | · | · | · | ·
CSc1ccc(/C=C/c2nc3ccccc3n2S(=O)(=O)c2ccc(F)c(C)c2)cc1 | -7%[60.1 µM] | 2% | 13% | · | -20% | · | PGK validate=10µM*
CCCN1Cc2cccc(C(=O)N3CCN(c4ccc(OC)cc4)CC3)c2C1=O | 1% | 9% | -12% | 9% | 4% | ·
Cn1c2ccccc2c(=O)c2ccc(C#Cc3ccccn3)cc21 | -19% | 32µM* | 25µM* | -11%[11.6 µM] | 28µM* | ?
COc1cc(NCc2ccccc2)c2ncn(C(C)C)c2c1 | -3% | 61% | · | 4% | -16% | ·
CCCC1([C@H](O)C/C=C/[C@H]2[C@H](O)CC(=O)[C@@H]2CCCCCCC(=O)OC)CCC1 | -13%[60.1 µM] | · | · | · | · | ·
Cc1cccc(NC(=O)CSc2nc(C3CC3)nc3ccccc23)c1 | -6% | 22µM* | 22µM* | -5%[11.6 µM] | 40µM* | 67*
Cc1ccc(Nc2nc(N)nc(CSc3nnnn3-c3ccccc3)n2)cc1 | -17% | 20µM* | 22µM* | -29%[57.1 µM] | ? | 30*
Cc1nnc(N/N=C/c2ccccc2C(F)(F)F)n1N | -2% | ? | 0% | 23% | -14% | ·
O=C(OCCC12CC3CC(CC(C3)C1)C2)c1ccc(NCc2cc(O)ccc2O)cc1 | 79µM* | 79µM* | · | ? | ? | · | PGK validate=16µM*
O=C(CN1CCN(C(c2ccccc2)c2ccccc2)CC1)N1CCOCC1 | 1% | 13% | -6% | 4% | -3% | ·
